UHRF1 MBD2 ctr – blocks human UHRF1 binding to methylated DNA; UHRF1 binding to methylated oligo, TR-FRET; inhibition, % at 4.4 µM; 370,000 compounds, 0.75% hits; AID 687016; in the data active means inhibition above about 21%;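 further: UHRF1 SRA domain binding a hemimethylated CpG hairpin DNA probe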
PG9 Ab binder – PG9 antibody binding by small molecule | TR-FRET gp120-PG9 antibody binding | 360,000 compounds, 0.43% hits | inhibition, % at 6.7 µM | AID 624416; in the data active means inhibition above about 8.5%
MBD2 inh – blocks human MBD2 binding to methylated DNA; TR-FRET, MBD2 binding to methylated oligonucleotide; Q9UBB5; 370,000 compounds, 0.31% hits; inhibition, % at 4.4 µM; in the data active means inhibition above about 13%
Target sequence (Q9UBB5 whole entry, looked up): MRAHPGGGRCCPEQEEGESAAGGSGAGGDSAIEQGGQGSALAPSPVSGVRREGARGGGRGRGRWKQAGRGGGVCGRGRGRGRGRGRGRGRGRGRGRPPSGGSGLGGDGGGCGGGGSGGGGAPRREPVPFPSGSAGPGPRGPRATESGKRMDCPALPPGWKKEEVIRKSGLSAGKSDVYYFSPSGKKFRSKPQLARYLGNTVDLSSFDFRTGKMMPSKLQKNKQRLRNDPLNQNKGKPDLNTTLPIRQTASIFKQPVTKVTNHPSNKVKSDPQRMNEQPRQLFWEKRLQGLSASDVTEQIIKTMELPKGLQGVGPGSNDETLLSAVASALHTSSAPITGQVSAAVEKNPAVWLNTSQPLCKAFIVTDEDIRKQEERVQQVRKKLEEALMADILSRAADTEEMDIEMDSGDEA
LEDGF integ inh – blocks HIV-1 LEDGF/p75-dependent DNA integration; TR-FRET IN-LEDGF/p75 DNA integration, Eu/Cy5; inhibition, % at 3.7 µM; 370,000 compounds, 0.64% hits; AID 743269;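 active means inhibition above the screen-wide mean plus 3 SD, cut at about 13% in these data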;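 further: signal is the Cy5 over europium emission ratio at 671 and 618 nm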
rCAG RNA binder – r(CAG) repeat RNA binding | TO-PRO-1 dye displacement fluorescence | inhibition, % at 3 µM | 370,000 compounds, 1.3% hits;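 active means inhibition above the plate cutoff, the mean of all test compounds on that plate plus 3 SD, cut at about 35% in these data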;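 further: higher means more dye released from RNA so lower well fluorescence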
DNMT1 inh – blocks human DNA methyltransferase DNMT1; P26358; DNMT1 molecular beacon, Hinp1I cleavage, fluorescence; inhibition (reported as % activation of signal), % at 10 µM; 360,000 compounds, 0.83% hits; in the data active means inhibition above about 50%
rCAG binder conf – r(CAG) RNA repeat binding, confirmation | shares compounds with rCAG RNA binder | TO-PRO-1 dye displacement fluorescence | inhibition, % at 3 µM | 4,300 compounds, 70% hits;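 active means inhibition above a per-plate cutoff, the mean inhibition of sample wells plus 3 SD, cut at about 35% in these data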;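 further: loss of TO-PRO-1 fluorescence as compound displaces dye from 1x1 AA loop RNA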
dCAG dye counter – counter-screen for rCAG RNA binders: DNA CAG dye complex inhibitors; shares compounds with rCAG RNA binder; d(CAG) DNA oligo TO-PRO-1 dye displacement, fluorescence; inhibition, % at 3 µM; 4,300 compounds, 94% hits;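 active means inhibition above its plate's cutoff, the mean test-well inhibition plus 3 SD, cut at about 4.8% in these data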;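 further: hits displace the dye from DNA and so lower well fluorescence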
Large screens that a line does not name were inactive (follow-up assays come after a bar, where shown). Shown are actives, neighbours in structure and some others; about 3.5% of the full set was active somewhere.

O=C1S/C(=C\c2ccc(O)c([N+](=O)[O-])c2)C(=O)N1c1ccccc1Cl	rCAG RNA binder 47.8 | rCAG binder conf 44.0 | dCAG dye counter 11.3
Cc1onc(-c2ccccc2Cl)c1C(=O)Nc1ccc(S(=O)(=O)Nc2nccs2)cc1	rCAG RNA binder 41.3 | rCAG binder conf 37.2 | dCAG dye counter 12.7
Cc1cccc(-n2c(O)c(C=Nc3cc(O)ccc3C)c3ccccc3c2=O)n1	none
O=c1oc2ccccc2cc1-c1nc(-c2cccs2)cs1	rCAG RNA binder 41.1 | rCAG binder conf inactive | dCAG dye counter 8.6
CCOC(=O)c1c(NC(=O)C2C3C=CC(C3)C2(C)C(=O)O)sc2c1CCCC2 (configuration not stated)	rCAG RNA binder 43.3 | rCAG binder conf 46.2 | dCAG dye counter 15.1
Cc1cc(C)nc(NS(=O)(=O)c2ccc(NC(=O)CSc3nc4ccccc4[nH]3)cc2)n1	none
Cc1cc(C)c2nc(NNC(=O)c3cc(=O)c4ccccc4o3)sc2c1	rCAG RNA binder 73 | rCAG binder conf 82 | dCAG dye counter 49
CCOC(=O)c1c(N2C(=O)Nc3ccccc3N2O)sc2c1CCCC2	rCAG RNA binder 37.7 | rCAG binder conf inactive | dCAG dye counter 6.7
CC(=O)N1CCN(c2ccc(NCc3ccc4c(c3)OCO4)cc2)CC1	none
Cc1ccc(-c2cc(C(=O)N3CCCC3)c3ccccc3n2)s1	none
Cc1cc2oc(C(=O)Nc3ccc(S(=O)(=O)Nc4ncccn4)cc3)c(C)c2cc1Cl	none
CCC(NC(=O)Cc1c(C)c2ccc(OC)c(C)c2oc1=O)C(=O)NC(Cc1ccc(Cl)cc1)C(=O)O (configuration not stated)	rCAG RNA binder 36 | rCAG binder conf 41 | dCAG dye counter 8.8
CNC(C)C(=O)NC(C(=O)NC(C)C(=O)Nc1cccc2ccccc12)C(C)C (configuration not stated)	none
COc1ccc(-c2nnc(SCC(=O)Nc3ccc(C(=O)O)cc3)n2-c2ccc(Cl)cc2)cc1	rCAG RNA binder 46 | rCAG binder conf 50 | dCAG dye counter 15
CCn1nc(NS(=O)(=O)c2ccccc2)c2cc3cccc(C)c3nc21	rCAG RNA binder 41 | rCAG binder conf inactive | dCAG dye counter 11
O=C(O)CSc1cc(C(=O)c2cc(F)ccc2O)cn2c(=O)c3c(-c4ccccc4)csc3nc12	rCAG RNA binder 85 | rCAG binder conf 90 | dCAG dye counter 70
CC1(C(=O)NS(=O)(=O)c2cccc(Cl)c2)CCN1C(=O)c1ccccc1CCc1ccccc1 (configuration not stated)	rCAG RNA binder 60.9 | rCAG binder conf 59.7 | dCAG dye counter 21.7
COCCn1c(SCc2cc(C(C)=O)ccc2OC)nc2cc(Cl)ccc2c1=O	rCAG RNA binder 42 | rCAG binder conf inactive | dCAG dye counter inactive
CCOC(=O)C(C)Oc1cccc2c(=O)n(CC(=O)Nc3ccc(OC)cc3)ccc12 (configuration not stated)	none
CCCS(=O)(=O)NC(=O)C1(C)CCN(C(=O)c2snnc2C)C1 (configuration not stated)	none
Cc1cc(C)c2c(-n3cccc3)c(C(=O)NNS(=O)(=O)c3ccccc3)sc2n1	none
C[C@@H]1O[C@@H](OC[C@H]2O[C@@H](Oc3c(-c4ccc(O)c(O)c4)oc4cc(O)cc(O)c4c3=O)[C@H](O)[C@@H](O)[C@@H]2O)[C@H](O)[C@H](O)[C@H]1O	none
CCOc1ccc(N=CC2=C(O)CC(c3ccco3)CC2=O)cc1 (configuration not stated)	none
C/C=C/c1cnc2c(c1)C(=O)N([C@H](C)CO)C[C@@H](C)[C@@H](CN(C)C(=O)NC1CCCC1)O2	none
O=C(NCCN1CCC(Cc2ccccc2)CC1)C1CCCN(S(=O)(=O)c2ccc(Cl)s2)C1 (configuration not stated)	none (no result: PG9 Ab binder, DNMT1 inh)
COc1cccc(NC(=O)CN(C)C(=O)C2CCN(C(=O)c3ccccc3C)CC2)c1	none
CCOc1ccc2nc(NC(=O)Nc3cccs3)sc2c1	rCAG RNA binder 64 | rCAG binder conf inactive | dCAG dye counter 28
COc1ccc(OC)c(CN2C(=O)CSCC2(C)C(=O)Nc2c(C)cccc2C)c1 (configuration not stated)	none (no result: DNMT1 inh)
Nc1ncnc2c1ncn2C1OCC(O)C1O (configuration not stated)	none (no result: UHRF1 MBD2 ctr, PG9 Ab binder, MBD2 inh, LEDGF integ inh, rCAG RNA binder)
O=c1oc2ccc3ccccc3c2cc1-c1nnc(-c2ccccc2)o1	none
Cc1c(C(=O)OCC(=O)Nc2c(C)n(C)n(-c3ccccc3)c2=O)cccc1[N+](=O)[O-]	none
O=C(CCc1ccccc1)Nc1sc2c(c1C(=O)O)CCCC2	none
C[C@@H](CO)N(Cc1cn(Cc2ccccc2)nn1)S(=O)(=O)c1ccc(F)cc1Br	none (no result: PG9 Ab binder, DNMT1 inh)
CC1=CSC2=NC(=O)/C(=C\c3cccn3-c3ccccc3)C(=N)N12	none
Cc1cccc(C)c1NC(=O)CN(C)C(=O)c1ccc(OCc2ccccc2)cc1	none
COc1ccc(-c2csc(C(C)(NC(C)=O)c3ccccc3)n2)cc1 (configuration not stated)	none
COc1c(C(=O)Nc2ccccc2N2CCOCC2)cc2ccccc2c1Br	none
COc1cccc(CO[C@H]2C=C[C@@H](c3ccccc3)O[C@@H]2CO)c1	none (no result: PG9 Ab binder, DNMT1 inh)
COc1cc(C=Nn2c(-c3ccccc3F)n[nH]c2=S)ccc1OCc1ccccc1	rCAG RNA binder 53 (no result: PG9 Ab binder, DNMT1 inh) | rCAG binder conf 48 | dCAG dye counter 12
COC(=O)C[C@@H]1OC[C@H](Cc2ccccc2)N1S(=O)(=O)c1ccc(C)cc1	none (no result: DNMT1 inh)
CC1(C(=O)NS(=O)(=O)c2cccc(C#N)c2)CCN1C(=O)c1ccccc1CCc1ccccc1 (configuration not stated)	rCAG RNA binder 45.8 | rCAG binder conf 38.9 | dCAG dye counter 9.5
COc1cccc(-c2coc3cc4oc(=O)c(CCC(=O)O)c(C)c4cc23)c1	rCAG RNA binder 47 | rCAG binder conf 47 | dCAG dye counter 14
Cc1cc(C)c2oc(C(=O)Nc3ccc(S(=O)(=O)Nc4nccs4)cc3)cc(=O)c2c1	rCAG RNA binder 67.9 | rCAG binder conf 64.4 | dCAG dye counter 28.6
CC(=O)Nc1ccccc1O	none
O=C(N/N=C/c1ccc(N2CCOCC2)cc1)c1ccccc1NS(=O)(=O)c1cccs1	rCAG RNA binder 66 | rCAG binder conf 50 | dCAG dye counter 17
Cc1c(CCC(=O)N[C@@H](CC(C)C)C(=O)O)c(=O)oc2cc3oc4c(c3cc12)CCCC4	none
COc1cc2c(C(=O)O)c(C)n(-c3ccccc3)c2c2ccccc12	rCAG RNA binder 36 | rCAG binder conf inactive | dCAG dye counter 6.1
Cc1cc(NC(=O)Cn2nc(-c3cccs3)ccc2=O)cc(C)c1Br	none

Screening data as filed in PubChem BioAssay.
